Laboratory results reported in the supplement of paper PMC4466140.

target: SpBzz1-D2; assay: SPOT peptide array binding signal intensity (averaged, normalized) (arbitrary units (background-subtracted, floor 0; scale differs between SH3 domains)); higher = stronger binding of the SH3 domain to the peptide
Outline: (§1)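 Peptides were synthetic 15-mers on cellulose membranes, with every cysteine replaced by serine. They were incubated overnight at 4°C with GST-SH3 domains from four yeast species at 10 μg/ml in TBS-based blocking buffer. Binding signal, the replicate-averaged normalized and background-subtracted spot intensity, is in arbitrary units that differ between domains.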

Binder	SPOT peptide array binding signal intensity
RSLRKRPTSPSISGS	0.75
RRGPAPPPPPRASRP	340

target: SpCyk3; assay: as above
Outline: as §1

Binder	SPOT peptide array binding signal intensity
RSLRKRPTSPSISGS	13.5
RRGPAPPPPPRASRP	13

target: SpHof1; assay: as above
Outline: as §1

Binder	SPOT peptide array binding signal intensity
RSLRKRPTSPSISGS	428
RRGPAPPPPPRASRP	52

target: SpHof1-2; assay: as above
Outline: as §1

Binder	SPOT peptide array binding signal intensity
RSLRKRPTSPSISGS	43.8
RRGPAPPPPPRASRP	27.8

target: SpHof1-3; assay: as above
Outline: as §1

Binder	SPOT peptide array binding signal intensity
RSLRKRPTSPSISGS	730
RRGPAPPPPPRASRP	420

target: SpHse1; assay: as above
Outline: as §1

Binder	SPOT peptide array binding signal intensity
RSLRKRPTSPSISGS	621
RRGPAPPPPPRASRP	37.8

target: SpLsb1; assay: as above
Outline: as §1

Binder	SPOT peptide array binding signal intensity
RSLRKRPTSPSISGS	17.8
RRGPAPPPPPRASRP	107

target: SpLsb4; assay: as above
Outline: as §1

Binder	SPOT peptide array binding signal intensity
RSLRKRPTSPSISGS	776
RRGPAPPPPPRASRP	1730

target: SpMyo1; assay: as above
Outline: as §1

Binder	SPOT peptide array binding signal intensity
RSLRKRPTSPSISGS	9
RRGPAPPPPPRASRP	391

target: SpNbp2; assay: as above
Outline: as §1

Binder	SPOT peptide array binding signal intensity
RSLRKRPTSPSISGS	2180
RRGPAPPPPPRASRP	15.5

target: SpPex13; assay: as above
Outline: as §1

Binder	SPOT peptide array binding signal intensity
RSLRKRPTSPSISGS	7
RRGPAPPPPPRASRP	2

target: SpRvs167; assay: as above
Outline: as §1

Binder	SPOT peptide array binding signal intensity
RSLRKRPTSPSISGS	10.8
RRGPAPPPPPRASRP	2270

target: SpSla1-D1-D2; assay: as above
Outline: as §1

Binder	SPOT peptide array binding signal intensity
RSLRKRPTSPSISGS	5
RRGPAPPPPPRASRP	571

target: SpSla1-D3; assay: as above
Outline: as §1

Binder	SPOT peptide array binding signal intensity
RSLRKRPTSPSISGS	8
RRGPAPPPPPRASRP	≤ 0

target: AgAbp1; assay: as above
Outline: as §1

Binder	SPOT peptide array binding signal intensity
IVNKPLPPLPVAGSS	177
RRGPAPPPPPRASRP	181

target: AgBbc1; assay: as above
Outline: as §1

Binder	SPOT peptide array binding signal intensity
IVNKPLPPLPVAGSS	≤ 0
RRGPAPPPPPRASRP	646

target: AgBem1-D1; assay: as above
Outline: as §1

Binder	SPOT peptide array binding signal intensity
IVNKPLPPLPVAGSS	5.5
RRGPAPPPPPRASRP	410

target: AgBzz1-D1; assay: as above
Outline: as §1

Binder	SPOT peptide array binding signal intensity
IVNKPLPPLPVAGSS	30
RRGPAPPPPPRASRP	582

target: AgBzz1-D2; assay: as above
Outline: as §1

Binder	SPOT peptide array binding signal intensity
IVNKPLPPLPVAGSS	17.5
RRGPAPPPPPRASRP	164

target: AgCyk3; assay: as above
Outline: as §1

Binder	SPOT peptide array binding signal intensity
IVNKPLPPLPVAGSS	≤ 0
RRGPAPPPPPRASRP	2

target: AgFus1; assay: as above
Outline: as §1

Binder	SPOT peptide array binding signal intensity
IVNKPLPPLPVAGSS	1.5
RRGPAPPPPPRASRP	23

target: AgHof1; assay: as above
Outline: as §1

Binder	SPOT peptide array binding signal intensity
IVNKPLPPLPVAGSS	748
RRGPAPPPPPRASRP	63.8

target: AgHse1; assay: as above
Outline: as §1

Binder	SPOT peptide array binding signal intensity
IVNKPLPPLPVAGSS	17.5
RRGPAPPPPPRASRP	32.5

target: AgLsb1; assay: as above
Outline: as §1

Binder	SPOT peptide array binding signal intensity
IVNKPLPPLPVAGSS	≤ 0
RRGPAPPPPPRASRP	80.2

target: AgLsb4; assay: as above
Outline: as §1

Binder	SPOT peptide array binding signal intensity
IVNKPLPPLPVAGSS	7.5
RRGPAPPPPPRASRP	485

target: AgMyo5; assay: as above
Outline: as §1

Binder	SPOT peptide array binding signal intensity
IVNKPLPPLPVAGSS	≤ 0
RRGPAPPPPPRASRP	89

target: AgNbp2; assay: as above
Outline: as §1

Binder	SPOT peptide array binding signal intensity
IVNKPLPPLPVAGSS	≤ 0
RRGPAPPPPPRASRP	205

target: AgRvs167; assay: as above
Outline: as §1

Binder	SPOT peptide array binding signal intensity
IVNKPLPPLPVAGSS	2.33
RRGPAPPPPPRASRP	339

target: AgSho1; assay: as above
Outline: as §1

Binder	SPOT peptide array binding signal intensity
IVNKPLPPLPVAGSS	6850
RRGPAPPPPPRASRP	13

target: AgSla1-D1-D2; assay: as above
Outline: as §1

Binder	SPOT peptide array binding signal intensity
IVNKPLPPLPVAGSS	1
RRGPAPPPPPRASRP	21

target: AgSla1-D3; assay: as above
Outline: as §1

Binder	SPOT peptide array binding signal intensity
IVNKPLPPLPVAGSS	≤ 0
RRGPAPPPPPRASRP	14

target: CaAbp1-D1; assay: as above
Outline: as §1

Binder	SPOT peptide array binding signal intensity
IVNKPLPPLPVAGSS	21.5
RRGPAPPPPPRASRP	1290

target: CaAbp1-D2; assay: as above
Outline: as §1

Binder	SPOT peptide array binding signal intensity
IVNKPLPPLPVAGSS	48
RRGPAPPPPPRASRP	281

target: CaBbc1; assay: as above
Outline: as §1

Binder	SPOT peptide array binding signal intensity
IVNKPLPPLPVAGSS	≤ 0
RRGPAPPPPPRASRP	1160

target: CaBem1-D1; assay: as above
Outline: as §1

Binder	SPOT peptide array binding signal intensity
IVNKPLPPLPVAGSS	≤ 0
RRGPAPPPPPRASRP	1890

target: CaBzz1-D1; assay: as above
Outline: as §1

Binder	SPOT peptide array binding signal intensity
IVNKPLPPLPVAGSS	459
RRGPAPPPPPRASRP	3450

target: CaBzz1-D2; assay: as above
Outline: as §1

Binder	SPOT peptide array binding signal intensity
IVNKPLPPLPVAGSS	≤ 0
RRGPAPPPPPRASRP	2600

target: CaCyk3; assay: as above
Outline: as §1

Binder	SPOT peptide array binding signal intensity
IVNKPLPPLPVAGSS	0.5
RRGPAPPPPPRASRP	216

target: CaFus1; assay: as above
Outline: as §1

Binder	SPOT peptide array binding signal intensity
IVNKPLPPLPVAGSS	232
RRGPAPPPPPRASRP	124

target: CaHof1; assay: as above
Outline: as §1

Binder	SPOT peptide array binding signal intensity
IVNKPLPPLPVAGSS	55.2
RRGPAPPPPPRASRP	6.5

target: CaHse1; assay: as above
Outline: as §1

Binder	SPOT peptide array binding signal intensity
IVNKPLPPLPVAGSS	1300
RRGPAPPPPPRASRP	6.75

target: CaLsb1; assay: as above
Outline: as §1

Binder	SPOT peptide array binding signal intensity
IVNKPLPPLPVAGSS	≤ 0
RRGPAPPPPPRASRP	0.75

target: CaLsb4; assay: as above
Outline: as §1

Binder	SPOT peptide array binding signal intensity
IVNKPLPPLPVAGSS	≤ 0
RRGPAPPPPPRASRP	1000

target: CaMyo5; assay: as above
Outline: as §1

Binder	SPOT peptide array binding signal intensity
IVNKPLPPLPVAGSS	≤ 0
RRGPAPPPPPRASRP	9

target: CaNbp2; assay: as above
Outline: as §1

Binder	SPOT peptide array binding signal intensity
RRGPAPPPPPRASRP	209

target: CaRvs167; assay: as above
Outline: as §1

Binder	SPOT peptide array binding signal intensity
RRGPAPPPPPRASRP	805

target: CaRvs167-3; assay: as above
Outline: as §1

Binder	SPOT peptide array binding signal intensity
RRGPAPPPPPRASRP	11

target: CaSho1; assay: as above
Outline: as §1

Binder	SPOT peptide array binding signal intensity
RRGPAPPPPPRASRP	18.5

target: CaSla1-D1-D2; assay: as above
Outline: as §1

Binder	SPOT peptide array binding signal intensity
RRGPAPPPPPRASRP	2130

target: CaSla1-D3; assay: as above
Outline: as §1

Binder	SPOT peptide array binding signal intensity
RRGPAPPPPPRASRP	143

target: ScAbp1; assay: as above
Outline: as §1

Binder	SPOT peptide array binding signal intensity
RRGPAPPPPPRASRP	272

target: ScBbc1; assay: as above
Outline: as §1

Binder	SPOT peptide array binding signal intensity
RRGPAPPPPPRASRP	150

target: ScBem1-D1; assay: as above
Outline: as §1

Binder	SPOT peptide array binding signal intensity
RRGPAPPPPPRASRP	6

target: ScBzz1-D1; assay: as above
Outline: as §1

Binder	SPOT peptide array binding signal intensity
RRGPAPPPPPRASRP	457

target: ScBzz1-D2; assay: as above
Outline: as §1

Binder	SPOT peptide array binding signal intensity
RRGPAPPPPPRASRP	68.5

target: ScCyk3; assay: as above
Outline: as §1

Binder	SPOT peptide array binding signal intensity
RRGPAPPPPPRASRP	16

target: ScFus1; assay: as above
Outline: as §1

Binder	SPOT peptide array binding signal intensity
RRGPAPPPPPRASRP	12.5

target: ScHof1; assay: as above
Outline: as §1

Binder	SPOT peptide array binding signal intensity
RRGPAPPPPPRASRP	12.2

target: ScHse1; assay: as above
Outline: as §1

Binder	SPOT peptide array binding signal intensity
RRGPAPPPPPRASRP	28.5

target: ScLsb1; assay: as above
Outline: as §1

Binder	SPOT peptide array binding signal intensity
RRGPAPPPPPRASRP	132

target: ScLsb2; assay: as above
Outline: as §1

Binder	SPOT peptide array binding signal intensity
RRGPAPPPPPRASRP	54

target: ScLsb3; assay: as above
Outline: as §1

Binder	SPOT peptide array binding signal intensity
RRGPAPPPPPRASRP	1380

target: ScLsb4; assay: as above
Outline: as §1

Binder	SPOT peptide array binding signal intensity
RRGPAPPPPPRASRP	892

target: ScMyo3; assay: as above
Outline: as §1

Binder	SPOT peptide array binding signal intensity
RRGPAPPPPPRASRP	160

target: ScMyo5; assay: as above
Outline: as §1

Binder	SPOT peptide array binding signal intensity
RRGPAPPPPPRASRP	279

target: ScNbp2; assay: as above
Outline: as §1

Binder	SPOT peptide array binding signal intensity
RRGPAPPPPPRASRP	158

target: ScPex13; assay: as above
Outline: as §1

Binder	SPOT peptide array binding signal intensity
RRGPAPPPPPRASRP	1150

target: ScRvs167; assay: as above
Outline: as §1

Binder	SPOT peptide array binding signal intensity
RRGPAPPPPPRASRP	2010

target: ScSho1; assay: as above
Outline: as §1

Binder	SPOT peptide array binding signal intensity
RRGPAPPPPPRASRP	668

target: ScSla1-D1-D2; assay: as above
Outline: as §1

Binder	SPOT peptide array binding signal intensity
RRGPAPPPPPRASRP	4710

target: ScSla1-D3; assay: as above
Outline: as §1

Binder	SPOT peptide array binding signal intensity
RRGPAPPPPPRASRP	8.25

target: SpAbp1-D1; assay: as above
Outline: as §1

Binder	SPOT peptide array binding signal intensity
RRGPAPPPPPRASRP	726

target: SpBbc1; assay: as above
Outline: as §1

Binder	SPOT peptide array binding signal intensity
RRGPAPPPPPRASRP	24

target: SpBzz1-D1; assay: as above
Outline: as §1

Binder	SPOT peptide array binding signal intensity
RRGPAPPPPPRASRP	1820
